The structures appear in SMILES notation. Out of some 2,300 compounds screened, about 1,400 (61%) were called active. About 29% were inconclusive and are not listed. Calls come from the whole dose curve; as a rule, active = well fitted inhibition curve with a large enough effect; inconclusive = small, poorly fitted or top-dose-only effect, or effect the other way; inactive = no such curve, though single readings can be large or run the other way. The set was probably picked from earlier hits. The list shows a part of the results.
Potency is the fitted concentration of half-maximal effect.

This assay in a line: Confirmation screen for delayed death inhibitors of the malarial parasite plastid, 96 hour incubation. Note: nearly all actives have a fitted effect of over 60% in size. As to conditions: P. falciparum luciferase growth in erythrocytes; series mostly up to 28.7 µM. The method, boiled down:
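Erythrocytes infected with luciferase-expressing P. falciparum (2% hematocrit, 0.1% parasitemia final) in RPMI 1640 with 0.5% Albumax, exposed to compounds 96 h at 37 C, 5% CO2. Growth inhibition read as decreased luciferase luminescence.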
For `CCOc1ccc2c(c1)C(c1ccccc1)=NNC(c1ccccc1)=N2`, the Potency is 10 µM (active).

Regarding `Cc1cccc(NC(=O)COC(=O)c2cccc3c2C(=O)c2ccccc2C3=O)c1C`, the Potency is 12.6 µM (active).

Consider `N#Cc1cc(C(=O)c2cc(Cl)ccc2O)cn(-c2ccccc2)c1=O`, for which the Potency was 12.6 µM (active).

Turning to `O=C(/C=C/c1cccs1)Nc1sc2c(c1C(=O)O)CCCC2`, the Potency entry was “inactive”.

Take `Nc1ccc[n+](CC(=O)c2ccccc2)c1`: the Potency was 12.6 µM (active).

With `O=C(c1ccc(CS(=O)c2ccccc2Cl)o1)N1CCN(c2ccccn2)CC1` (stereo not drawn), the Potency is 1.41 µM (active).

Regarding `CCC1CCC(C(=O)NC(CCSC)C(=O)NCCN(CC(C)C)CC(C)C)CC1` (stereo not drawn), the Potency was 7.08 µM (active).

Turning to `Cc1ccc(C(=O)NCC(=O)NCCCc2ccccc2)s1`, the Potency result was “inactive”.

Consider `CC(C)Cc1ccc(C(=O)Nc2ccc(Cc3ccncc3)cc2)o1`, for which the Potency was 10 µM (active).

Turning to `S=c1[nH]nc(-c2ccccc2)n1/N=C/c1ccc(-c2ccccc2Cl)o1`, the Potency entry was “inactive”.

As to `O=[N+]([O-])c1ccc(-c2c(-c3ccccc3)ncc3ccc(F)cc23)cc1`, the Potency was 12.6 µM (active).

In the case of `COc1ccc2[nH]cc(CCCN3C(=O)c4ccccc4C3=O)c2c1`, the Potency entry is “inactive”.

`Cc1cc(=O)oc2c3c(cc(OCC(=O)Nc4cccnc4)c12)OC(C)(C)CC3`: the Potency is 1.26 µM (active).

In the case of `CSc1ccccc1OCc1cc(C(=O)NCCn2ccnc2C)no1`, the Potency entry is “inactive”.

Consider `COc1ccc(NC(=O)Cc2ccc(Cl)cc2)cc1S(=O)(=O)N1CCCCC1`, for which the Potency is 14.1 µM (active).

For the compound `COc1ccc(N2CCN(C3CCCN(Cc4ccc(F)cc4)C3)CC2)cc1` (stereo not drawn), the Potency was 14.1 µM (active).

`CCC(=O)Nc1ccc(C(=O)Cn2ncc(Cl)c(Cl)c2=O)cc1`: the Potency is 15.8 µM (active).

Turning to `COc1ccc(-c2cc(-c3ccccc3)nc(SCC(=O)Nc3nccs3)c2C#N)cc1`, the Potency is 2 µM (active).

Consider `CCC(C(=O)NCCc1ccccc1OC)n1nc(C)c2c(C)n(-c3ccccc3)nc2c1=O` (stereo not drawn), for which the Potency is 10 µM (active).

With `O=C(c1ccc(Cl)cc1)C(Cn1cncn1)C(Sc1ccccc1)c1ccccc1` (stereo not drawn), the Potency is 12.6 µM (active).

On to `COC(=O)COc1ccc(S(=O)(=O)NCCC2=CCCCC2)cc1Cl`, for which the Potency result is “inactive”.

On to `Cn1c(=O)[nH]c(=O)c2c1nc(SCCN1CCCCC1)n2CCCc1ccccc1`, for which the Potency was 5.01 µM (active).

Consider `CCOc1ccc(-c2c(C(=O)N/N=C/c3ccc(OC(C)C)cc3)nnn2-c2nonc2N)cc1`, for which the Potency was 12.6 µM (active).

`Cc1c(OC(C)C(=O)N2C[C@H]3C[C@@H](C2)c2cccc(=O)n2C3)ccc2c3c(c(=O)oc12)CCC3` (stereo partly drawn): the Potency is 11.2 µM (active).

Take `COc1ccc(S(=O)(=O)N/N=C(/C)c2ccco2)cc1`: the Potency result was “inactive”.

Regarding `CC(=O)N(C)C1=C(N2CCOCC2)C(=O)c2ccccc2C1=O`, the Potency is 0.0355 µM (active).

Consider `Cc1onc(NC(=O)c2ccc([N+](=O)[O-])o2)c1Br`, for which the Potency is 11.2 µM (active).

For `Cc1ccc(C)c(N2CCN(S(=O)(=O)c3ccc4c(c3)NC(=O)CS4)CC2)c1`, the Potency was 8.91 µM (active).

As to `COc1ccccc1Nc1nnc(SCc2cc(=O)n3ccsc3n2)s1`, the Potency was 4.47 µM (active).

Consider `COc1ccc(OC)c(NC(=O)c2ccccc2N(C)S(=O)(=O)c2ccc(C)cc2)c1`, for which the Potency was 15.8 µM (active).

As for `CCCc1cc(=O)oc2cc(OC(C)C(=O)NCc3ccccn3)c(Cl)cc12` (stereo not drawn), the Potency is 15.8 µM (active).

For `N#Cc1ncc(-c2ccc3c(c2)OCCOCCOCCOCCOCCO3)nc1C#N`, the Potency was 12.6 µM (active).

Regarding `Cc1ccc2[nH]c3c(c2c1)CCCC3NC(=O)CCl` (stereo not drawn), the Potency is 4.47 µM (active).

Consider `CCc1ccc(-c2cc(C)no2)cc1S(=O)(=O)NCc1ccco1`, for which the Potency is 12.6 µM (active).

As to `CCN1CCN(c2ccc(NC(=O)c3ccc([N+](=O)[O-])o3)cc2Cl)CC1`, the Potency was 7.94 µM (active).

Consider `COc1ccc(NC(=O)c2ccc(CN3CCN(c4ccccc4)CC3)cc2)cc1OC`, for which the Potency is 12.6 µM (active).

Turning to `CC(=O)Nc1ccc(NC(=O)c2ccc(C3SCC(=O)N3CCc3ccccc3)cc2)cc1` (stereo not drawn), the Potency is 12.6 µM (active).

Turning to `CCOC(=O)c1c(C)c(-c2ccccc2)n(CC(=O)NCCCN(CC)CC)c1C`, the Potency was 11.2 µM (active).

`COc1ccc(NC(=S)N(CCCN2CCCCCC2)Cc2cccs2)cc1`: the Potency is 11.2 µM (active).

Consider `O=C(/C=C/c1cccnc1)/C=C/c1cccnc1`, for which the Potency is 3.55 µM (active).

`C=C1C(=O)O[C@@H]2[C@H]1CC[C@H](C)[C@]1(O)CCC(=O)[C@@]21C`: the Potency was 7.08 µM (active).

For `CCOC(=O)c1ccc(NC(=O)c2c(Cl)cc(C)nc2C)cc1`, the Potency is 12.6 µM (active).

With `CC(C)(C)Sc1ccc([N+](=O)[O-])cc1C(=O)Nc1ccncc1`, the Potency was 2.51 µM (active).

On to `CCN(CC(=O)Nc1ccc(S(=O)(=O)N2CCOCC2)cc1)Cc1ccccc1`, for which the Potency is 10 µM (active).

In the case of `N#CC(C#N)=C1C=CC=CN1/C(=C\c1ccco1)C(=O)c1ccc(Cl)cc1`, the Potency was 15.8 µM (active).

On to `OC(c1cc(-c2ccc(Cl)cc2)nc2ccccc12)C1CCCCN1` (stereo not drawn), for which the Potency was 0.251 µM (active).

Take `CCCC1O[C@@H]2CC3C4CCC5=CC(=O)C=C[C@]5(C)C4C(OC(C)=O)C[C@]3(C)[C@]2(C(=O)COC(C)=O)O1` (stereo partly drawn): the Potency was 1.41 µM (active).

Take `O=C(CNC(=O)c1cccc(S(=O)(=O)N2CCc3ccccc32)c1)Nc1ccc(F)c(F)c1F`: the Potency is 11.2 µM (active).

Turning to `COC(=O)[C@@]1(Cc2ccc(F)cc2)[C@@H]2[C@@H](CC(=O)[C@H]2CC(=O)C(=O)N(C)C)CN1C(=O)c1ccccc1`, the Potency is 10 µM (active).

Take `O=C(O)c1ccc(O)cc1O`: the Potency was 2.51 µM (active).

Take `O=Nc1c(-c2c(O)[nH]c3cc(Br)ccc23)[nH]c2ccccc12`: the Potency was 3.16 µM (active).

Regarding `Cc1cccc(C)c1Nc1c(-c2ccc(N3CCOCC3)cc2)nc2ncccn12`, the Potency was 12.6 µM (active).

For `O=C(/C=C/c1ccccc1Cl)c1ccc(O)cc1`, the Potency is 10 µM (active).

With `O=C(/C=C/c1ccccc1)c1ccc(NC2=NCCCS2)cc1`, the Potency was 14.1 µM (active).

As to `O=C(C#Cc1ccccc1)Nc1cccc(F)c1`, the Potency is 1 µM (active).

Regarding `CCCCn1c(C2CCCCC2)nc2cc3[nH]c(=O)c(C(C)C)nc3cc21`, the Potency is 11.2 µM (active).

As for `COc1ccc(CCNC(=O)c2cc3c(=O)n4cccc(C)c4nc3n(Cc3ccco3)c2=N)cc1OC`, the Potency was 11.2 µM (active).

For the compound `CCN1C(=O)c2ccccc2Sc2ccc(C(=O)NCCCN3CCCCC3)cc21`, the Potency is 10 µM (active).

`CCOc1ccccc1N(CC(=O)Nc1ccc(S(=O)(=O)N2CCCC2)cc1)S(C)(=O)=O`: the Potency was 11.2 µM (active).

On to `Cc1ccc(-c2csc(N/N=C/c3ccco3)n2)c(C)c1`, for which the Potency was 14.1 µM (active).

Take `Nc1ccc2nc(-c3ccc(-c4nc5ccc(N)cc5[nH]4)cc3)[nH]c2c1`: the Potency is 5.62 µM (active).

In the case of `CCCN1C(=O)c2ccccc2NC1c1ccc(OC)cc1O` (stereo not drawn), the Potency is 11.2 µM (active).

As to `CCN(CC)S(=O)(=O)c1ccc(N2CCc3ccccc3C2)nc1`, the Potency is 14.1 µM (active).

Turning to `Cc1c(OCC(=O)NCC(O)c2ccccc2)ccc2c3c(c(=O)oc12)CCC3` (stereo not drawn), the Potency was 10 µM (active).

With `CCOC(=O)c1ccc(CNC(=O)c2cc(COc3ccccc3SC)on2)o1`, the Potency entry is “inactive”.

`O=C(C1CC1)N1CCc2cc(Br)cc(S(=O)(=O)NCc3ccco3)c21`: the Potency was 11.2 µM (active).

As to `CCCNC(=O)COC(=O)c1ccccc1C(=O)c1ccc(Cl)c([N+](=O)[O-])c1`, the Potency is 10 µM (active).

Turning to `CCn1c2ccccc2c2c3ncc4cccn4c3ccc21`, the Potency was 14.1 µM (active).

Consider `COc1cc2c(cc1OC)CN(CC(=O)Nc1ccc(S(=O)(=O)N3CCCC3)cc1)CC2`, for which the Potency was 15.8 µM (active).

On to `CC1CCCN(Cc2c(O)ccc3c(=O)c(-c4nc5ccccc5s4)c(N)oc23)C1` (stereo not drawn), for which the Potency was 0.316 µM (active).

On to `O=C(CCN1CCN(S(=O)(=O)c2cccc([N+](=O)[O-])c2)CC1)Nc1ccccc1F`, for which the Potency was 10 µM (active).

Consider `CC(=O)O[C@H]1C(=O)[C@@]2(C)[C@H]([C@H](OC(=O)c3ccccc3)[C@]3(O)C[C@H](OC(=O)[C@H](O)[C@@H](NC(=O)c4ccccc4)c4ccccc4)C(C)=C1C3(C)C)[C@]1(OC(C)=O)CO[C@@H]1C[C@@H]2O`, for which the Potency is 0.501 µM (active).

For `O=C(Nc1ccccc1)C1=C[C@@H](C2CCCCC2)C[C@@H](OCc2ccc(CO)cc2)O1`, the Potency is 10 µM (active).

On to `CC(C)NC(=O)c1onc(CSc2cccc3ccccc23)c1C(=O)O`, for which the Potency result is “inactive”.

As for `Cc1ccccc1OCC(=O)NCCC1=CCCCC1`, the Potency entry is “inactive”.

For the compound `Cc1ccc(C)c(C(=O)CN2C3=NCCCN3c3ccccc32)c1`, the Potency is 5.62 µM (active).

`Cc1ccc(-c2csc3nc[nH]c(=O)c23)cc1`: the Potency entry is “inactive”.

As for `CN(C(=O)COc1coc(CN2CCN(c3ccccc3)CC2)cc1=O)c1ccccc1`, the Potency was 10 µM (active).

For the compound `O=C(Nc1ccccc1)N1CCC(O)(c2cccc(C(F)(F)F)c2)CC1`, the Potency was 12.6 µM (active).

With `O=C(NCCCn1ccnc1)C(=O)NCC1OCCN1S(=O)(=O)c1ccc(F)cc1` (stereo not drawn), the Potency result was “inactive”.

Consider `CC(C)(C)c1cc(C(=O)NNc2cccc(Cl)c2)n(Cc2ccccc2)n1`, for which the Potency was 10 µM (active).

On to `CCOc1ccccc1Nc1nnc(SC(C)C(=O)Nc2nc(-c3ccccc3)cs2)s1` (stereo not drawn), for which the Potency was 15.8 µM (active).

On to `Cc1ccc(-c2nnc(N3CCOCC3)c3ccccc23)cc1S(=O)(=O)NCC1CCCO1` (stereo not drawn), for which the Potency was 2.51 µM (active).

Values taken from PubChem BioAssay AID504848 (National Center for Advancing Translational Sciences (NCATS), 2011).
